Results taken from PubChem BioAssay (NCI).
This is part of a sample that, as a whole, favours compounds with a hit. Of some 83,000 tested, about 20% had one in any assay.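 Interpretation: 100, growth as untreated; towards 0, rising growth inhibition; 0, no net growth; 0 to -100, cell death. Compounds scoring below 10 were considered active.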 Calls of active or inactive are those of the source.

Legend:
Assay in all cases: NCI-60 one-dose screen, 48 h (100 = growth as untreated, 0 = no growth, -100 = all killed)
Settings in all cases: 10 µM unless noted
NCI-H23 lung = test system: NCI-H23 lung
NCI-H226 lung = test system: NCI-H226 lung
NCI-H322M lung = test system: NCI-H322M lung
HOP-62 NSCLC = test system: HOP-62 NSCLC
NCI-H460 lung = test system: NCI-H460 lung
HOP-92 NSCLC = test system: HOP-92 NSCLC
A549/ATCC NSCLC = test system: A549/ATCC NSCLC
786-0 renal = test system: 786-0 renal
COLO 205 colon = test system: COLO 205 colon

Measured: growth

Nc1ncnc2c1CN(Cc1ccccc1)CC2
inactive: NCI-H23 lung 98.3% | NCI-H226 lung 113% | NCI-H322M lung 117% | HOP-62 NSCLC 106% | NCI-H460 lung 107% | HOP-92 NSCLC 87.5% | A549/ATCC NSCLC 90.3% | 786-0 renal 101% | COLO 205 colon 115%

O=[N+]([O-])c1ccc(N=Nc2c(Cl)cc(O)cc2Cl)cc1
active: NCI-H23 lung -23.4% | NCI-H322M lung -11.9% | HOP-62 NSCLC 4.04% | NCI-H460 lung -4.31% | HOP-92 NSCLC 3.34% | 786-0 renal -20.1%
inactive: NCI-H226 lung 10.3% | A549/ATCC NSCLC 16.4% | COLO 205 colon 35.2%

O=c1oc2c(cc1-c1ccc([N+](=O)[O-])cc1)C(O)Oc1ccccc1-2 (stereo unspecified)
active: HOP-92 NSCLC -13.6%
inactive: NCI-H23 lung 89.3% | NCI-H226 lung 101% | NCI-H322M lung 107% | HOP-62 NSCLC 98.1% | NCI-H460 lung 97.2% | A549/ATCC NSCLC 78.7% | 786-0 renal 98% | COLO 205 colon 93.5%

CN(C)c1ccc(-n2nc3ccccc3n2)cc1
inactive: NCI-H23 lung 95.6% | NCI-H226 lung 86.4% | NCI-H322M lung 111% | HOP-62 NSCLC 78% | NCI-H460 lung 105% | HOP-92 NSCLC 86.9% | A549/ATCC NSCLC 92.3% | 786-0 renal 83.3% | COLO 205 colon 102%

CC(=O)OCC(=O)[C@@]1(O)CC[C@H]2[C@@H]3CCC4=CC(=O)CC[C@]4(C)[C@@]3(F)[C@@H](O)C[C@@]21C
inactive: NCI-H23 lung 108% | NCI-H226 lung 68.8% | NCI-H322M lung 129% | HOP-62 NSCLC 109% | NCI-H460 lung 94% | HOP-92 NSCLC 66.9% | A549/ATCC NSCLC 78.4% | 786-0 renal 116% | COLO 205 colon 97.8%

CCN1CCN(c2nc(NNC(=O)Cc3ccccc3)nc(N3CCN(C(c4ccccc4)c4ccccc4)CC3)n2)CC1
active: COLO 205 colon -41.3%
inactive: NCI-H23 lung 95.1% | NCI-H226 lung 95% | NCI-H322M lung 105% | HOP-62 NSCLC 74.5% | NCI-H460 lung 11.1% | HOP-92 NSCLC 82.9% | A549/ATCC NSCLC 46.6% | 786-0 renal 64.1%

COc1cnc2c(c1)C(=O)c1c-2n(CCCN2CCC(O)CC2)c(=O)c2cc(F)ccc12
active: NCI-H23 lung -19.9% | NCI-H226 lung -83.7% | NCI-H322M lung -3.95% | HOP-62 NSCLC -20.8% | NCI-H460 lung -44.5% | HOP-92 NSCLC -7.92% | A549/ATCC NSCLC -77.5% | 786-0 renal -45.9% | COLO 205 colon -10.9%

CCOc1cc(/C=C/C(=O)C(C(=O)/C=C/c2ccc(OC(=O)CNc3nc4ccccc4[nH]3)c(OCC)c2)C(=O)CNc2nc3ccccc3[nH]2)ccc1OC(=O)CNc1nc2ccccc2[nH]1
inactive: NCI-H322M lung 23.2% | HOP-62 NSCLC 10.1%
active: NCI-H23 lung 6.88% | NCI-H226 lung -10.9% | NCI-H460 lung -27.3% | HOP-92 NSCLC -13% | A549/ATCC NSCLC 7.62% | 786-0 renal -47.7% | COLO 205 colon -41.8%

c1ccc(-c2nc(Nc3nccnn3)c3ccccc3n2)cc1
inactive: NCI-H23 lung 90.4% | NCI-H226 lung 87.5% | NCI-H322M lung 98.1% | HOP-62 NSCLC 99.8% | NCI-H460 lung 101% | HOP-92 NSCLC 105% | A549/ATCC NSCLC 102% | 786-0 renal 96.9% | COLO 205 colon 107%

O=C(Nc1nc2c(C(F)(F)F)cccc2s1)c1cc(Cl)ccc1O
active: NCI-H23 lung 3.47% | NCI-H226 lung -3.02% | NCI-H322M lung 4.87% | HOP-62 NSCLC -7.84% | NCI-H460 lung 2.33% | HOP-92 NSCLC -27.8% | A549/ATCC NSCLC 3.66% | 786-0 renal 1.42% | COLO 205 colon -69.9%

O=C(/C=C/c1cccc(Nc2ccnc3cc(Cl)ccc23)c1)c1ccc(Cl)cc1
inactive: NCI-H23 lung 45.9% | NCI-H226 lung 49.5% | NCI-H322M lung 67.3% | HOP-62 NSCLC 50.2% | NCI-H460 lung 66.7% | HOP-92 NSCLC 45.8% | A549/ATCC NSCLC 79.4% | 786-0 renal 58% | COLO 205 colon 80.1%

CC(C)N(Cc1ccccc1)c1c(S)ssc1=S
active: NCI-H322M lung 7.56% | HOP-62 NSCLC 9.6% | NCI-H460 lung 4.45% | HOP-92 NSCLC -36.2% | A549/ATCC NSCLC 4.58% | COLO 205 colon -40.1%
inactive: NCI-H23 lung 22.8% | NCI-H226 lung 14.2% | 786-0 renal 10.6%

CS(=O)(=O)N1CCN(Cc2cc3nc(-c4cccc5[nH]ncc45)nc(N4CCOCC4)c3s2)CC1 (tested in a mixture with another compound)
active: NCI-H226 lung 8.7% | NCI-H322M lung 3.39% | HOP-92 NSCLC -37.6% | A549/ATCC NSCLC 4.32% | 786-0 renal -10.5% | COLO 205 colon 8.18%
inactive: NCI-H23 lung 23.4% | HOP-62 NSCLC 23.6% | NCI-H460 lung 21.7%

CC(C)OP(=O)(OC(C)C)c1ncc(-c2ccc(C(F)(F)F)cc2)c(NC2CCCCCC2)n1
active: NCI-H23 lung -47.6% [33.3 µM] | NCI-H226 lung -50.3% [33.3 µM] | NCI-H322M lung -70% [33.3 µM] | HOP-62 NSCLC -27.1% [33.3 µM] | NCI-H460 lung -64.5% [33.3 µM] | HOP-92 NSCLC -93.7% [33.3 µM] | A549/ATCC NSCLC -33.6% [33.3 µM] | 786-0 renal -67.6% [33.3 µM] | COLO 205 colon -78% [33.3 µM]
